KB-V1 cytotox – KB-V1 MDR subline cytotoxicity | actives 3.4% (n = 400,000) | KB-V1 MDR cells viability, CellTiter-Glo, 72 h | AID 1347076 | Potency, µM (highest dose often 46.1 µM), actives largely listed as cytotoxic; note: % is set by controls: 0 for no effect and ±100 for the full control effect; nearly all actives have a fitted effect of over 60% in size
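KB-V1, DMEM (no phenol red) + 10% FBS; cpd pin-transferred, titration series; 72 h, 37 degrees C; CellTiter-Glo, luminescence. Data normalized, curve-fit.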
HT1080 IDH1KD tx – toxicity to HT-1080 IDH1 knockdown cells (counter line). Potency, µM (series often up to 46.1 µM), inactives show at the top dose activity, negative = toxicity, most hits filed as cytotoxic. actives 2% (n = 360,000). HT-1080 IDH1 knockdown viability, ATP luminescence, 48 h;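 note: 0% = DMSO wells and -100% = cell-free medium wells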
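Knockdown cells (IDH1KD HT-1080) received compounds 2 h after plating at 750 cells/well and were kept 48 h at 37 °C in 5% FBS RPMI. A CellTiter-Glo luminescence read gave % activity for curve fitting.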
TGFb inhibitor – TGF-b pathway inhibition | actives 1.2% (n = 410,000) | Potency, µM (highest dose often 46.1 µM), inactives show at the top dose activity, negative = inhibition, usual class: inhibitors | AID 588855 | HepG2 CAGA-GFP TGF-b/SMAD3 reporter, GFP fluorescence, 18 h; TGF-beta stimulated, 500 pg/mL final; note: % is set by controls: 0 for no effect and ±100 for the full control effect; nearly all actives have a fitted effect of over 65% in size
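First, reporter cells (HEPG2 CAGA-GFP) rested 2 h at 37 degrees C. Next, compounds were pinned in and TGF-beta added to 500 pg/mL final. After 18 h, GFP was imaged per cell and summed per well.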
HepG2 tox – kills HepG2 cells in TGF-b inhibitor counter-screen. HepG2 CAGA-GFP viability, ATP luminescence, 18 h. Potency, µM (series often up to 46.1 µM), for the others: at the top dose activity change, negative = cytotoxicity, usual class: cytotoxic. actives 0.76% (n = 410,000)
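CellTiter-Glo luminescence gave cytotoxicity after 18 hours at 37 degrees C. The cells were HepG2 CAGA-GFP in 1% FBS DMEM, stimulated with 500 pg/mL TGF-beta after compound addition. %Activity was normalised to no-cell wells (complete cell-killing) and DMSO (no toxicity), and curves were fitted and classified.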
HT1080-NT tox – kills 2HG-producing HT-1080-NT fibrosarcoma cells. HT-1080-NT fibrosarcoma viability, CellTiter-Glo ATP luminescence, 48 h. Potency, µM (titrated, usually from 46.1 µM), without a hit: top-dose activity, negative = less viability, most hits filed as cytotoxic. actives 1.6% (n = 360,000);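 note: NT is the 2HG producing partner of a matched IDH1 knockdown line; 0% = DMSO-treated cells and -100% = media-only wells without cells; nearly all actives have a fitted effect of over 55% in size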
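Read-out is CellTiter-Glo luminescence after 10 minutes at room temperature, following 48 hours' compound treatment of HT-1080-NT cells (750 cells/well, RPMI, 5% FBS, 37 degrees C).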
KB-3-1 tox – kills parental KB-3-1 adenocarcinoma cells. KB-3-1 viability, CellTiter-Glo ATP luminescence, 72 h. AID 1347075. Potency, µM (highest dose often 46.1 µM), hits mostly cytotoxic. actives 1.4% (n = 400,000); note: % is set by controls: 0 for no effect and ±100 for the full control effect; nearly all actives have a fitted effect of over 60% in size
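Luminescent ATP read-out (CellTiter-Glo) measures survival of drug-naive KB-3-1 cells after 72 h compound exposure at 37 °C. Titration series was screened from lowest to highest concentration, with DMSO vehicle plates as background controls.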
* = called active by the depositor; i = inactive; ? = inconclusive; . = no result shown. In the library only some 6.6% were active in any assay of this set; here they are far more common. Calls come from the whole dose curve; as a rule, active = well fitted curve in the direction sought with a large enough effect; inconclusive = small, poorly fitted or top-dose-only effect, or another doubt; inactive = no such curve, though single readings can be large; an effect the other way counts as inactive or inconclusive. Potency is the fitted concentration of half-maximal effect.

SMILES | KB-V1 cytotox | HT1080 IDH1KD tx | TGFb inhibitor | HepG2 tox | HT1080-NT tox | KB-3-1 tox
Cc1cc(C)c(NC(=O)Cn2c(=O)n(CC(=O)NCc3ccccc3Cl)c(=O)c3sccc32)c(C)c1 | i | . | -6% | 3% | . | i
O=C(NNC(=S)Nc1ccccc1)c1cc(Br)ccc1Cl | i | -2% | 14µM* | -16% | -3% | i
Cc1ccc([N+](=O)[O-])cc1S(=O)(=O)NCCc1c(C)[nH]c2c(C)cccc12 | i | -10% | -20% | 5% | 2% | i
CCN(CC)CCNC(=O)C1CCN(c2cc(C)nc3c(-c4ccc(Cl)cc4)c(C)nn23)CC1 | i | . | -11% | -15% | . | ?
Cc1ccc(-c2nc3cc(C(C)C)ccc3o2)cc1NC(=O)c1cc([N+](=O)[O-])ccc1N1CCOCC1 | i | . | -1% | -12% | . | i
CSc1ccc(CN2CCC(CO)(Cc3ccc(Cl)cc3)CC2)cc1 | ? | -23% | 22µM* | -156% | ? | ?
CCn1c(SCC(=O)N2CCCc3ccccc32)nc2c1c(=O)n(C)c(=O)n2C | 2.9µM* | -5% | ? | -4% | 11% | ?
CCCCN(CCCC)Cc1cc(=O)oc2ccccc12 | i | 28% | -10% | -2% | 20% | i
O=C(CN1CCC(C(=O)c2ccc(Cl)cc2)CC1)NC1CCCC1 | ? | 0% | 5% | 8% | -13% | i
COC(=O)c1ccccc1-c1ccc(/C=N/Nc2nc(N3CCCC3)nc(N3CCCC3)n2)o1 | ? | ? | 13µM* | -39% | ? | i
O=C(Nc1cccnc1)c1ccc(COc2cc(Cl)ccc2Cl)o1 | 23µM* | 23µM* | ? | -5% | ? | ?
CCOC(=O)c1c(C)[nH]c(C(=O)COC(=O)CCSc2ccccc2)c1C | 1.6µM* | -6% | -6% | -1% | -1% | ?
COc1ccc(NC(=O)c2sc(=O)n(Cc3ccccc3C#N)c2C)cc1OC | 5.8µM* | -4% | -3% | 6% | 5% | ?
CCOc1ccccc1OCC(=O)Nc1ccc2[nH]c(=O)[nH]c2c1 | 16µM* | 0% | 14% | -4% | -5% | 8.2µM*
Cc1ccccc1CN1CCN(c2ccc(S(=O)(=O)N3CCCC3)cn2)CC1 | 9.2µM* | 5% | -5% | -7% | 5% | ?
Cc1ccc(C)c(NC(=O)CN2C(=O)c3cccnc3Oc3ccc(C)cc32)c1 | i | . | -15% | 20% | . | i
CCNCc1ccccc1OCc1ccccc1 | i | -7% | 1% | 0% | -11% | ?
O=C(NCCCN1CCN(c2cccc(Cl)c2)CC1)c1nc(-c2ccncc2)no1 | 4.1µM* | 0% | -12% | -6% | -11% | i
COc1ccccc1C(=O)NC(C)C(c1cccs1)N1CCN(C)CC1 (configuration not stated) | 18µM* | 0% | 9% | -13% | 10% | i
COC(=O)CN(c1cc(Cl)ccc1OC)S(=O)(=O)c1ccc(C)cc1 | ? | 16µM* | 6% | -39% | 18µM* | ?
O=c1[nH]c(CSc2ncccn2)nc2c1cnn2-c1ccccc1 | ? | 1% | -7% | -7% | -1% | i
CC(O)c1nc2ccccc2n1C/C=C/c1ccccc1 (configuration not stated) | 15µM* | -3% | -5% | -3% | 3% | i
Cc1cc(SCC(=O)Nc2cccc(S(N)(=O)=O)c2)c(C)cc1Br | ? | -9% | ? | -49% | 0% | i
O=C(NCc1ccco1)c1cccnc1-c1nc2ccccc2s1 | 13µM* | 14% | -23% | -10% | 2% | i
COC(=O)c1sccc1S(=O)(=O)N(CC(=O)NCc1ccccc1)c1ccc(C)cc1 | i | . | ? | -21% | . | i
COc1cccc(N/C(SCc2ccccc2F)=C(/C#N)C(=O)NCc2cccs2)c1 | 16µM* | -25% | 9% | 16% | -20% | i
